High-throughput results as filed in PubChem.
TDP1 cell noCPT: qHTS for Inhibitors of human tyrosyl-DNA phosphodiesterase 1 (TDP1): qHTS in cells in absence of CPT; DT40 Tdp1-/- hTDP1 cells, no CPT, ATP luminescence, 48 h; Potency, µM (doses to about 46.2 µM), without a hit: at the top dose activity change, negative = growth inhibition, hits mostly inhibitors; 420,000 tested, 15% active; further: potency means the concentration at half of the fitted maximal effect; nearly all actives have a fitted effect of over 55% in size
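Chicken DT40 Tdp1-/- cells stably complemented with human TDP1 were seeded at 400 cells/well with DMSO in place of 20 nM camptothecin. After compound pinning, cells grew at least 48 hr at 37 °C; viability read by CellTiter-Glo luminescence.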
HT1080NT lethal: qHTS for induction of synthetic lethality in tumor cells producing 2HG: qHTS for the HT-1080-NT fibrosarcoma cell line | HT-1080-NT fibrosarcoma viability, CellTiter-Glo ATP luminescence, 48 h | AID 686970, 2013 | 360,000 tested, 1.6% active | Potency, µM (titrated, usually from 46.1 µM), for inactives: at the top dose activity, negative = less viability, most hits filed as cytotoxic;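 further: NT is the 2HG producing partner of a matched IDH1 knockdown line; potency means the concentration at half of the fitted maximal effect; 0% = DMSO-treated cells and -100% = media-only wells without cells; nearly all actives have a fitted effect of over 55% in size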
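Compounds were tested in concentration-response format on HT-1080-NT cells for 48 hours at 37 degrees C. Cell viability came from CellTiter-Glo luminescence; curves were classified by r2, response magnitude and activity.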
HT1080 IDH1KD tx: qHTS for induction of synthetic lethality in tumor cells producing 2HG: qHTS for the HT-1080-IDH1KD cell line. Potency, µM (titrated, usually from 46.1 µM), inactives show at the top dose activity, negative = toxicity, hits mostly cytotoxic. HT-1080 IDH1 knockdown viability, ATP luminescence, 48 h. 360,000 tested, 2% active. AID 686971, 2013;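 further: potency means the concentration at half of the fitted maximal effect; 0% = DMSO wells and -100% = cell-free medium wells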
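IDH1KD HT-1080 cells, 750/well, RPMI + 5% FBS; compound pinned after 2 h settling; 48 h, 37 °C; CellTiter-Glo luminescence; % activity normalised to DMSO and no-cell wells; curves fitted, classed by r2 and efficacy.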
DT40 TDP1 CPT: qHTS for Inhibitors of human tyrosyl-DNA phosphodiesterase 1 (TDP1): qHTS in cells in presence of CPT; AID 686979, 2013; Potency, µM (doses to about 46.2 µM), without a hit: at the highest dose activity change, negative = growth inhibition, most hits filed as inhibitors; chicken DT40 Tdp1-/-;hTDP1 cells + 20 nM CPT, ATP luminescence, 48 h; 420,000 tested, 12% active; further: potency means the concentration at half of the fitted maximal effect; nearly all actives have a fitted effect of over 55% in size
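Chicken DT40 Tdp1-/- cells complemented with human TDP1, 400 cells/well, exposed to compounds plus 20 nM camptothecin for at least 48 h at 37 C; viability read as ATP content by CellTiter-Glo luminescence.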
IL1B secr inh: qHTS for Inhibitors of Inflammasome Signaling: IL-1-beta AlphaLISA Primary Screen; THP-1 LPS/ATP IL-1B secretion, AlphaLISA, 16 h; hits give low values; activity change, % at 57.5 µM; 360,000 tested, 4.7% active; AID 743279, 2014; in the data active means activity change below about -50%; inconclusive means mostly about -30% to -49%
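THP-1 cells pretreated 1 hr with compounds (up to 57.5 uM final), then stimulated with LPS (250 ng/mL final) plus ATP (1.25 mM final); secreted IL-1B measured by AlphaLISA after 16 hr, decreased signal indicating inhibition.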
* hit, by the source's call; ? = inconclusive; nt = no result shown. Compounds with a hit are over-represented: about 19% of the library has one in this group of screens. Unless noted, the call rests on the fitted dose curve; in most records, active means well fitted curve in the direction sought with a large enough effect; inconclusive means small, poorly fitted or top-dose-only effect, or another doubt; inactive means no such curve, though single readings can be large; an effect the other way counts as inactive or inconclusive. Unless noted, on the % scale 0 is the no-effect control and ±100 the full control effect.

SMILES	TDP1 cell noCPT	HT1080NT lethal	HT1080 IDH1KD tx	DT40 TDP1 CPT	IL1B secr inh
Cc1cccc(NC(=O)c2sc3ncn(CC(=O)N4CCN(c5ccccn5)CC4)c(=O)c3c2C)c1	?	1%	2%	-25%	4
C=CCN=c1scc(-c2ccccc2)n1/N=C/c1ccccn1	1.3µM*	18µM*	18µM*	1.8µM*	?
Cc1ccsc1C(=O)OC(C)C(=O)Nc1ccc(Cl)cn1 (stereo unspecified)	26µM*	9%	-2%	?	0
O=C(C1=NNCC1c1ccc(Cl)cc1)C1CO1 (stereo unspecified)	?	-2%	-9%	8.2µM*	-67*
COc1ccccc1N1CCN(c2nc(CNC(=O)C3CCOC(C)(C)C3)nc3ccccc23)CC1 (stereo unspecified)	16µM*	nt	nt	?	nt
Cc1ccc(C(=O)N(Cc2ccco2)c2ccccn2)cc1	?	nt	nt	-18%	nt
O=C(c1cnn2c(C(F)F)cc(C3CC3)nc12)N1CCCC1	-24%	3%	6%	-17%	21
COc1cccc(N(C(=O)c2ccco2)C(C(=O)NC2CCCC2)c2ccc(N(C)C)cc2)c1 (stereo unspecified)	16µM*	0%	1%	?	-4
CCCn1c(CCCNC(=O)c2ccccc2OC)nc2ccccc21	18µM*	nt	nt	?	nt
O=[N+]([O-])c1cccc(-c2csc(Nc3ccccc3)n2)c1	29µM*	?	?	?	-105*
CC1(C)Cc2nc3oc4c(SCC(N)=O)ncnc4c3cc2CO1	-6%	7%	16%	-2%	-10
CC(C)N1CC=C2C(C#N)=C(N)C(C#N)(C#N)C(c3ccccc3)C2C1 (stereo unspecified)	14µM*	-15%	-5%	?	0
CCOC(=O)C1CCCN(CC(=O)/C=C2/N(C)c3ccccc3C2(C)C)C1 (stereo unspecified)	13µM*	-6%	-11%	?	-9
O=S(=O)(NCc1nnc2n1CCN(Cc1ccccc1Cl)CC2)c1ccccc1	?	nt	nt	-12%	nt
COc1ccc(C(=O)NCC(c2ccc(N(C)C)cc2)N2CCOCC2)cc1 (stereo unspecified)	10µM*	nt	nt	7.3µM*	nt
N#Cc1c(Nc2ccc(F)cc2)sc(C(=O)c2ccc(F)cc2)c1N	-25%	?	-26%	-24%	6
COC(=O)C1CSC(C(=O)OC)N1C(=O)CN1CCN(c2ccc(OC)cc2)CC1 (stereo unspecified)	-15%	-2%	1%	-8%	12
CCOC(=O)C1=C(CSc2nc(-c3ccncc3)ccc2C#N)OC(N)=C(C#N)C1c1ccc(OC)cc1 (stereo unspecified)	16µM*	1%	9%	?	-29
CCc1nc2cc3sc(CC)nc3cc2s1	-25%	6%	21%	-24%	-3
CN1/C(=C\C(=O)Nc2cccc(Cl)c2)C(C)(C)c2ccccc21	23µM*	?	?	?	-72*
CCc1cc(C(=O)N2CCN(c3ccccc3OC)CC2)sc1C	16µM*	?	?	?	-14
COc1ccc(-c2noc(-c3nnn(-c4ccc(C)cc4C)c3C)n2)cc1	1%	nt	nt	-14%	nt
O=C(N/N=C/c1c(O)n(-c2ccccc2Cl)c(=O)c2ccccc12)C1COc2ccccc2O1 (stereo unspecified)	?	?	?	?	51
CCc1noc(C)c1C(=O)Nc1nc(-c2ccc(OC)cc2)cs1	13µM*	-9%	-17%	?	32
Cc1cc(/C=N/NC(N)=S)c(C)n1-c1ccc(Cl)cc1	18µM*	-21%	-20%	12µM*	27
SMILES	TDP1 cell noCPT	HT1080NT lethal	HT1080 IDH1KD tx	DT40 TDP1 CPT	IL1B secr inh
C[C@@H]1CCCCO[C@@H](CN(C)C(=O)CCCN(C)C)[C@@H](C)CN([C@H](C)CO)C(=O)c2cc(NC(=O)CCC(F)(F)F)ccc2O1	-24%	3%	6%	0%	7
O=C(Nc1nc(-c2ccc(F)cc2)cs1)C1CCCO1 (stereo unspecified)	?	-2%	5%	?	-56*
COc1ccc2oc(C(=O)Nc3nc4ccc(S(C)(=O)=O)cc4s3)c(C)c2c1	16µM*	-3%	-3%	?	-52*
O=C1CCCc2ccccc2N1Cc1ccc(Cl)cc1	?	-2%	-13%	?	-4
COc1ccc(-c2csc(Nc3ncccc3C)n2)cc1OC	?	-3%	-12%	?	?
CCC(CC)CN1CCC(CN2C(=O)C(=O)NC[C@@H]2CC(C)C)CC1	24%	12%	22%	7%	12
CN1C(=O)C(O)(C2COC(C)(C)CC2=O)c2ccccc21 (stereo unspecified)	9.2µM*	18%	17%	15µM*	32
CN(C)NC1=CC(=[N+]2CCCC2)CC(C)(C)C1	?	4%	2%	11%	6
c1ccc(N2CCN(Cc3ccnc4ccccc34)CC2)cc1	21µM*	-4%	?	26µM*	-24
CCc1ccc(S(=O)(=O)c2nnn(-c3ccc(F)cc3)c2N)cc1	16µM*	nt	nt	23µM*	nt
COc1cccc(NC(=O)CN(C)C(=O)c2cc(S(=O)(=O)N3CCCCC3)ccc2Cl)c1	?	0%	4%	?	7
CCN(CC)CCNC(=O)c1ccc(CS(=O)(=O)c2ccccc2C)o1	19%	3%	15%	-4%	6
